Source: PubChem (National Center for Advancing Translational Sciences (NCATS))
FBPA Giardia inh = qHTS Assay for Inhibitors of Fructose-1,6-bisphosphate Aldolase from Giardia Lamblia. Potency, µM (highest dose often 59.6 µM), without a hit: top-dose activity, negative = inhibition, most hits filed as inhibitors. 290,000 compounds, 0.71% hits. purified Giardia FBPA; note: potency is the fitted concentration of half-maximal effect; % is set by controls: 0 for no effect and ±100 for the full control effect; nearly all actives have a fitted effect of over 55% in size
Target sequence (A8B2U2 whole entry, looked up): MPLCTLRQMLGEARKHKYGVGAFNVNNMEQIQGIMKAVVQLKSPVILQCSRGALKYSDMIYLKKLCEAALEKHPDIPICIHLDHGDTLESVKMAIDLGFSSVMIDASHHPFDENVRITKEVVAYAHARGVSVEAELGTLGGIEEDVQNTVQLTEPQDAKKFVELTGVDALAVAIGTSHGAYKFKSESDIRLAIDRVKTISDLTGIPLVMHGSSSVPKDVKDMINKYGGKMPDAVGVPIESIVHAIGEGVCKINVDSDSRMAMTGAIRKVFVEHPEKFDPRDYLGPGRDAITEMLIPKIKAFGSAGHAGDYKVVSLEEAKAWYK
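40 nM FBPA preincubated 10 min at RT with compound (up to 57.5 uM final), then substrate plus GAPDH/TPI/NAD/arsenate coupling and diaphorase/resazurin added. Fluorescence read after 20 min at RT, 525/598 nm.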
NS1 function inh = qHTS Assay for Inhibitors of Influenza NS1 Protein Function; Potency, µM (top dose mostly 46.1 µM), inactives show at the top dose activity, positive = more growth; 270,000 compounds, 0.4% hits; calls by dose curve; note: potency is the fitted concentration of half-maximal effect; actives are rising curves; nearly all actives have a fitted effect of over 50% in size
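Growth recovery, yeast-based: influenza A NS1 expressed in S. cerevisiae causes slow growth, and suppressors are detected by OD600. The parent strain without NS1 is used as positive control.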
Pf growth 96h = Primary qHTS for delayed death inhibitors of the malarial parasite plastid, 96 hour incubation; Potency, µM (top dose mostly 28.7 µM), for inactives: at the top dose activity change, negative = inhibition, usual class: inhibitors; AID 504834, 2011; P. falciparum luciferase reporter growth, 96 h; 320,000 compounds, 6.9% hits; note: potency is the fitted concentration of half-maximal effect; % is set by controls: 0 for no effect and ±100 for the full control effect
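Cell-based qHTS: luciferase-tagged P. falciparum in erythrocytes (2% hematocrit, 0.05% parasitemia final) incubated with compounds for 96 hours, 37 C, 5% CO2; luciferase detection reagent then added and luminescence measured.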
Pf growth 48h = Primary qHTS for delayed death inhibitors of the malarial parasite plastid, 48 hour incubation; P. falciparum luciferase growth in erythrocytes, 48 h; Potency, µM (series often up to 28.7 µM), inactives show at the highest dose activity change, negative = inhibition, most hits filed as inhibitors; 310,000 compounds, 5.9% hits; note: potency is the fitted concentration of half-maximal effect; % is set by controls: 0 for no effect and ±100 for the full control effect
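Luminescence readout; reporter = integrated firefly luciferase in P. falciparum. RBC culture at 2% hematocrit, 0.1% parasitemia final, 37 C/5% CO2; decreased signal taken as growth inhibition.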
Shiga inhibitor = A qHTS for Small Molecule Inhibitors of Shiga Toxin; 290,000 compounds, 9.2% hits; inhibition, % at 38.7 µM; AID 2315, 2010; Vero cells, Shiga toxin protein synthesis inhibition reporter; in the data active = inhibition mostly above about 28%, no sharp cut-off; inactive = mostly below about 43%; note: 0% is about no effect
CHX counter = Cycloheximide Counterscreen for Small Molecule Inhibitors of Shiga Toxin; cell reporter, cycloheximide protein synthesis inhibition counterscreen; max response, %; 300,000 compounds, 12% hits; AID 2314, 2010; in the data active = max response mostly above about 13%, no sharp cut-off; inactive = mostly below about 14%; note: read at 38.3 µM for the half of the compounds with a filed dose; 0% is about no effect
The depositor's hits bear a star; i = inactive; ? = inconclusive; / = no result shown; [ ] = another dose, or the depositor's remark. A selection: hits, their analogues and other compounds. The true share with any hit is near 21%. Unless noted, calls come from the whole dose curve; as a rule, active = well fitted curve in the direction sought with a large enough effect; inconclusive = small, poorly fitted or top-dose-only effect, or another doubt; inactive = no such curve, though single readings can be large; an effect the other way counts as inactive or inconclusive.

SMILES | FBPA Giardia inh | NS1 function inh | Pf growth 96h | Pf growth 48h | Shiga inhibitor | CHX counter
CC(C)(C)C(=O)Nc1ccc(-c2cc3cc(Cl)ccc3o2)cc1 | 5% | 1% | 141% | 113% | 124* | 81*
COc1cccc(C(=O)Nc2ccc3c(c2)C(=O)N(CC2CCCO2)C3=O)c1 (configuration not stated) | / | -9% | -16% | ? | 55* | 44*
O=C(CSc1ccc2nnc(CCNC(=O)c3ccc(F)cc3)n2n1)NCC1CCCO1 (configuration not stated) | / | 18% | -25% | 0% | 0 | -2
C=C1C(=O)O[C@@H]2C[C@@H](C)[C@@H]3C=CC(=O)[C@@]3(C)[C@@H](O)[C@H]12 | 5% | ? | 1µM* | 0.83µM* | -17 | -10
COCc1[nH]nc2c1C(c1ccc(OC)cc1)C(C#N)=C(N)O2 (configuration not stated) | -3% | 9% | 1.3µM* | -6% | 19 | -1
CCCCC(CC)c1nnc(NC(=O)c2cccs2)s1 (configuration not stated) | 7% | -61% | -24% | 7% | 15 | 1
O=C(NCc1ccco1)C(=O)NCc1ccccc1Cl | 8% | 3% | ? | 21% | 24 | 30*
O=C(O)c1cccc(-c2nnn(Cc3ccccc3)n2)c1 | ? | -13% | i | i | 63* | 70*
CCCCN(C(=O)c1ccc2c(c1)OCCO2)c1c(N)n(CC(C)C)c(=O)[nH]c1=O | / | / | 1% | -13% | / | /
Cc1ccccc1Cn1nnc(-c2ccc(C(=O)O)cc2)n1 | ? | / | 17% | 7% | -2 | -4
C=C(C)C(O)/C=C/c1ccc(OC)cc1 (configuration not stated) | -4%[12.9 µM] | / | / | / | / | /
O=C(O)[C@@H](c1ccccc1)[C@@H](C(=O)O)c1ccccc1 | / | -4% | / | / | / | /
Cc1ccc(C(=O)NCC(=O)OCn2nnc3ccccc3c2=O)cc1 | / | / | ? | 6% | / | /
O=C(COc1ccc(Cl)cc1Cl)Nc1ccc2nc3n(c(=O)c2c1)CCCC3 | 14% | -32% | ? | -23% | -6 | 6
C=C(C)CNC(=S)N/N=C(\C)c1ccc(Cl)s1 | 5% | -18% | ? | 12µM* | 15 | 2
O=C1c2ccccc2C(=O)C1c1ccnc2ccccc12 | -1% | -5% | i | 460% | 93* | 38*
O=C(c1cccs1)N(Cc1ccco1)c1nc(-c2ccc(F)cc2)cs1 | -1% | 10% | -12% | 13µM* | 2 | -3
Cc1cc(NCCOCCO)n2ncc(-c3ccc(Cl)cc3)c2n1 | 3% | -66% | i | 444% | 74* | 23*
COc1ccc(N(Cc2cc3ccccc3[nH]c2=O)S(=O)(=O)c2ccc(C)cc2)cc1 | -7% | 10% | -22% | -6% | 39* | 27*
CCS(=O)(=O)c1ccc2oc(SCC(=O)NCCc3ccc(F)cc3)nc2c1 | 8% | -1% | 13% | -20% | 13 | 1
O=C(O)c1ccc(NC(=S)N2CCCCC2)cc1 | -18% | 1% | 2% | 36% | 37 | 9
CC1Sc2ccc(S(=O)(=O)CCC(=O)N3CCN(c4ccccc4F)CC3)cc2NC1=O (configuration not stated) | 4% | 9% | -26% | ? | 16 | -1
CCC(=O)c1ccc(OCC(=O)OCC(=O)NCC2CCCCC2)cc1 | / | / | 28% | -1% | / | /
Cc1ccc2nc(NCc3ccccc3)c(C=NCc3ccccc3)c(=O)n2c1 | -1% | -18% | -8% | 43% | 14 | 2
CCc1noc(C)c1C(=O)NNC(=O)c1ccccc1F | / | / | 37% | 19% | / | /
SMILES | FBPA Giardia inh | NS1 function inh | Pf growth 96h | Pf growth 48h | Shiga inhibitor | CHX counter
O=S1(=O)CCO[C@H]2Cc3ccccc3[C@H]2N1Cc1ccccc1Br | 7% | 0% | 17µM* | 12% | 9 | 0
Cc1ccsc1C(=O)OCC(=O)NCc1ccc(Cl)cc1 | / | / | 99% | 121% | / | /
CCOC(=O)O[C@]1(C(=O)COC(=O)CC)CC[C@@H]2[C@@H]3CCC4=CC(=O)C=C[C@@]4(C)[C@H]3[C@H](O)C[C@]21C | 1%[21.7 µM] | / | 3%[12.8 µM] | -2%[12.8 µM] | / | /
S=C(Nc1ccccc1Cl)N1CCCCCC1 | 1% | / | 11% | 9% | 7 | 6
Cc1ccc(NC(=O)C(OC(=O)c2cc(C)oc2C)c2ccccc2)cc1 (configuration not stated) | 2% | 5% | ? | 5% | -3 | 2
CC(=O)c1ccc(NC(=S)N2CCC(Cc3ccccc3)CC2)cc1 | 13% | 2% | 11% | -5% | 49 | 17*
CCC(C)(C)NC(=O)Cn1c(=O)oc2cc(S(=O)(=O)N3CC(C)CC(C)C3)ccc21 (configuration not stated) | 6% | -3% | ? | ? | -7 | -1
Cc1ccc(S(=O)(=O)N(C)Cc2cc3ccccc3[nH]c2=O)cc1 | -9% | -21% | 9.3µM* | ? | -4 | 6
Cc1cc(NCc2ccccn2)n2ncc(-c3ccc(Cl)cc3)c2n1 | -11% | -6% | 36% | 33% | 48* | 29*
S=C(NCc1ccc(Cl)cc1)Nc1ccncc1 | / | -2% | 0% | 13µM* | -31 | -2
Cc1cccc(Nc2nnc(SC/C(O)=C(\C#N)c3nc4ccccc4[nH]3)s2)c1C | 6% | 28% | 12µM* | ? | 2 | -2
OC[C@H]1O[C@@H](n2cnc3c(Nc4ccccc4)ncnc32)[C@H](O)[C@H]1O | -3% | -6% | / | / | / | /
C=C(C)Cn1c(CCn2c3ccccc3c3ccccc32)n[nH]c1=S | 2% | 9% | 7.4µM* | 11% | -17 | 7
COc1ccc2occ(C(=O)c3ccc(N)cc3)c2c1 | -11% | -1% | 321% | 341% | 71* | 39*
Cc1ccccc1NC(=O)c1cnc2ccccn2c1=O | 10% | -54% | 6.6µM* | 44% | 86* | 79*
COc1cccc(NC(=O)COc2ccc3c(c2)CCC3)c1 | 0% | / | 0% | 28% | 38* | 23*
Cc1c(C(=O)NCc2ccc3c(c2)OCO3)oc2ccc(S(=O)(=O)N3CCC(C)CC3)cc12 | 0% | -2% | 58% | 9.3µM* | 4 | -3
O=C(N/N=C/c1cc([N+](=O)[O-])ccc1O)C(O)(c1ccccc1)c1ccccc1 | ? | -20% | ? | ? | -5 | -3
S=C(Nc1ccccc1)N1CCN(C(=S)c2ccccc2)CC1 | 13% | 0% | 3% | 86% | 71* | 44*
Cc1ccc(C)c(N2CCN(S(=O)(=O)c3ccc4c(c3)NC(=O)CS4)CC2)c1 | / | 12% | 7.4µM* | -27% | -4 | -5
COc1ccc(-c2cc(C(F)(F)F)nc(N3CCOCC3)n2)cc1OC | -1% | -34% | ? | ? | 37 | -4
O=C(Nc1cccc(Cl)c1N1CCOCC1)c1cccs1 | / | -18% | ? | 32% | 5 | 2
C/C(=N\OC(=O)NC(C)C)c1sc(-c2ccc(Cl)cc2)nc1C | 2% | -28% | 138% | 94% | 112* | 34*
CSc1ccc(Cl)c(C(=O)N2CCN(c3ncccn3)CC2)c1 | / | / | -26% | -27% | / | /
O=C(CCN1C(=O)/C(=C/c2ccccc2)SC1=S)Nc1ccccn1 | 13% | 7% | 11% | 32% | -6 | -3
